Results: PubChem BioAssay AID1159580 (chemical genetic matrix, 2015)
The campaign covered roughly 5,500 compounds. About 2,000 (36%) were called active. Inconclusive results (about 18%) are left out. No stated cut-off is given here; in the data, active means normalized growth mostly below about 0.91 (no sharp cut-off); inconclusive means no clear call, values can overlap the other calls; inactive means mostly above about 0.92. Some of the results follow.

Experiment: chemical genetic growth profiling, strain panel (AID 1159580);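 further: tested at 20 µM; growth read once vehicle control cultures reached saturation at 30 °C; 1 = growth at the plate median or of vehicle wells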
Details: growth OD

Measured: normalized growth

OC(CCN1CCCC1)(c1ccccc1)C1CCCCC1 (centres undefined)
inactive: S. cerevisiae deletion strains, locus YJR043C, strain POL32, stronger effect = lower value 1.01 | S. cerevisiae deletion strains, locus YJR066W, strain TOR1, stronger effect = lower value 0.973 | S. cerevisiae deletion strains, locus YKL009W, strain mrt4, stronger effect = lower value 0.977 | S. cerevisiae deletion strains, locus YKL068W, stronger effect = lower value 0.985 | S. cerevisiae deletion strains, locus YKL085W, strain MDH1 (second series), stronger effect = lower value 0.977 | S. cerevisiae deletion strains, locus YKL085W, strain MDH1, stronger effect = lower value 0.977 | S. cerevisiae deletion strains, locus YKL160W, strain elf1, stronger effect = lower value 0.975 | S. cerevisiae deletion strains, locus YKL190W, strain CNB1, stronger effect = lower value 0.996 | S. cerevisiae deletion strains, locus YKR001C, strain vps1, stronger effect = lower value 0.985 | S. cerevisiae deletion strains, locus YKR026C, strain gcn3, stronger effect = lower value 0.986 | S. cerevisiae deletion strains, locus YKR091W, strain srl3, stronger effect = lower value 0.992 | S. cerevisiae deletion strains, locus YLL001W, strain dnm1, stronger effect = lower value 0.956 | S. cerevisiae deletion strains, locus YLL026W, stronger effect = lower value 0.974 | S. cerevisiae deletion strains, locus YLL041C, strain sdh2, stronger effect = lower value 0.988 | S. cerevisiae deletion strains, locus YLR027C, strain aat2, stronger effect = lower value 0.969 | S. cerevisiae deletion strains, locus YLR039C, strain RIC1, stronger effect = lower value 1.05 | S. cerevisiae deletion strains, locus YLR058C, strain SHM2, stronger effect = lower value 0.994 | S. cerevisiae deletion strains, locus YLR102C, strain apc9, stronger effect = lower value 0.972 | S. cerevisiae deletion strains, locus YLR113W, strain HOG1, stronger effect = lower value 1 | S. cerevisiae deletion strains, locus YLR221C, strain rsa3, stronger effect = lower value 0.995 | S. cerevisiae deletion strains, locus YLR258W, strain gsy2, stronger effect = lower value 1 | S. cerevisiae deletion strains, locus YLR262C, strain YPT6 (second series), stronger effect = lower value 0.998 | S. cerevisiae deletion strains, locus YLR262C, strain YPT6, stronger effect = lower value 1.07 | S. cerevisiae deletion strains, locus YLR268W, strain sec22, stronger effect = lower value 0.946 | S. cerevisiae deletion strains, locus YLR320W, strain mms22, stronger effect = lower value 0.968 | S. cerevisiae deletion strains, locus YLR330W, strain CHS5, stronger effect = lower value 0.992 | S. cerevisiae deletion strains, locus YLR342W, strain FKS1 (second series), stronger effect = lower value 0.992 | S. cerevisiae deletion strains, locus YLR342W, strain FKS1, stronger effect = lower value 0.963 | S. cerevisiae deletion strains, locus YLR357W, strain rsc2, stronger effect = lower value 0.973 | S. cerevisiae deletion strains, locus YLR370C, strain arc18, stronger effect = lower value 0.972 | S. cerevisiae deletion strains, locus YLR371W, strain rom2, stronger effect = lower value 0.958 | S. cerevisiae deletion strains, locus YLR384C, strain iki3, stronger effect = lower value 0.969 | S. cerevisiae deletion strains, locus YLR418C, strain cdc73, stronger effect = lower value 0.957 | S. cerevisiae deletion strains, locus YML016C, strain PPZ1, stronger effect = lower value 0.991 | S. cerevisiae deletion strains, locus YML032C, strain rad52, stronger effect = lower value 0.97 | S. cerevisiae deletion strains, locus YML120C, strain ndi1, stronger effect = lower value 0.972 | S. cerevisiae deletion strains, locus YML124C, strain tub3, stronger effect = lower value 0.983 | S. cerevisiae deletion strains, locus YMR058W, strain fet3, stronger effect = lower value 0.981 | S. cerevisiae deletion strains, locus YMR078C, strain ctf18, stronger effect = lower value 0.966 | S. cerevisiae deletion strains, locus YMR125W, strain sto1, stronger effect = lower value 1 | S. cerevisiae deletion strains, locus YMR129W, stronger effect = lower value 0.99 | S. cerevisiae deletion strains, locus YMR205C, strain PFK2, stronger effect = lower value 0.985 | S. cerevisiae deletion strains, locus YMR223W, strain ubp8, stronger effect = lower value 0.999 | S. cerevisiae deletion strains, locus YMR231W, strain pep5, stronger effect = lower value 1 | S. cerevisiae deletion strains, locus YMR263W, strain SAP30, stronger effect = lower value 1 | S. cerevisiae deletion strains, locus YMR307W, strain GAS1, stronger effect = lower value 0.991 | S. cerevisiae deletion strains, locus YNL067W, strain RPL9B, stronger effect = lower value 0.998 | S. cerevisiae deletion strains, locus YNL071W, strain lat1, stronger effect = lower value 1.01 | S. cerevisiae deletion strains, locus YNL128W, strain TEP1, stronger effect = lower value 0.982 | S. cerevisiae deletion strains, locus YNL183C, strain NPR1, stronger effect = lower value 0.989 | S. cerevisiae deletion strains, locus YNL209W, strain ssb2, stronger effect = lower value 0.993 | S. cerevisiae deletion strains, locus YNL233W, strain BNI4, stronger effect = lower value 1.01 | S. cerevisiae deletion strains, locus YNL248C, strain rpa49, stronger effect = lower value 1.01 | S. cerevisiae deletion strains, locus YNL250W, strain rad50, stronger effect = lower value 0.967 | S. cerevisiae deletion strains, locus YNL271C, strain bni1, stronger effect = lower value 0.987 | S. cerevisiae deletion strains, locus YNL298W, strain CLA4, stronger effect = lower value 0.97 | S. cerevisiae deletion strains, locus YNL307C, strain MCK1, stronger effect = lower value 0.976 | S. cerevisiae deletion strains, locus YNL322C, strain KRE1 (second series), stronger effect = lower value 0.981 | S. cerevisiae deletion strains, locus YNR049C, strain mso1, stronger effect = lower value 0.998 | S. cerevisiae deletion strains, locus YNR052C, strain pop2, stronger effect = lower value 0.98 | S. cerevisiae deletion strains, locus YOL006C, strain TOP1, stronger effect = lower value 1.02 | S. cerevisiae deletion strains, locus YOL012C, strain htz1 0.758 | S. cerevisiae deletion strains, locus YOL147C, strain pex11, stronger effect = lower value 0.975 | S. cerevisiae deletion strains, locus YOR001W, strain rrp6, stronger effect = lower value 0.965 | S. cerevisiae deletion strains, locus YOR061W, strain CKA2, stronger effect = lower value 0.987 | S. cerevisiae deletion strains, locus YOR069W, strain VPS5, stronger effect = lower value 0.989 | S. cerevisiae deletion strains, locus YOR070C, strain gyp1, stronger effect = lower value 1 | S. cerevisiae deletion strains, locus YOR080W, strain dia2, stronger effect = lower value 0.983 | S. cerevisiae deletion strains, locus YOR083W, strain WHI5, stronger effect = lower value 0.956 | S. cerevisiae deletion strains, locus YOR106W, strain vam3, stronger effect = lower value 0.979 | S. cerevisiae deletion strains, locus YOR136W, strain idh2, stronger effect = lower value 0.982 | S. cerevisiae deletion strains, locus YOR144C, strain elg1, stronger effect = lower value 0.979 | S. cerevisiae deletion strains, locus YOR184W, strain ser1, stronger effect = lower value 0.985 | S. cerevisiae deletion strains, locus YOR231W, strain MKK1, stronger effect = lower value 0.963 | S. cerevisiae deletion strains, locus YOR265W, strain rbl2, stronger effect = lower value 0.988 | S. cerevisiae deletion strains, locus YOR270C, strain vph1, stronger effect = lower value 0.965 | S. cerevisiae deletion strains, locus YOR290C, strain snf2, stronger effect = lower value 1.01 | S. cerevisiae deletion strains, locus YOR316C, strain cot1, stronger effect = lower value 0.97 | S. cerevisiae deletion strains, locus YPL051W, strain arl3, stronger effect = lower value 0.987 | S. cerevisiae deletion strains, locus YPL078C, strain atp4, stronger effect = lower value 0.945 | S. cerevisiae deletion strains, locus YPL106C, strain sse1, stronger effect = lower value 1 | S. cerevisiae deletion strains, locus YPL240C, strain hsp82, stronger effect = lower value 0.978 | S. cerevisiae deletion strains, locus YPL256C, strain CLN2, stronger effect = lower value 1.02 | S. cerevisiae deletion strains, locus YPR119W, strain clb2, stronger effect = lower value 0.981 | S. cerevisiae deletion strains, locus YPR141C, strain kar3, stronger effect = lower value 0.978 | S. cerevisiae deletion strains, locus YPR163C, strain tif3, stronger effect = lower value 0.974 | S. cerevisiae deletion strains, locus YPR167C, strain met16, stronger effect = lower value 0.978 | S. cerevisiae deletion strains, strain wtn01, stronger effect = lower value 0.964 | S. cerevisiae strains, strain wild type, stronger effect = lower value 0.996
